Results filed as inconclusive are left out. Where a call stands in place of a potency, no number is given. Calls of active or inactive are those of the source. Calls come from the whole dose curve; as a rule, active = well fitted cell-killing curve with a large enough effect; inconclusive = small, poorly fitted or top-dose-only effect; inactive = no such curve, though single readings can be large or run the other way.
Experiment: qHTS of pediatric cancer cell lines to identify multiple opportunities for drug repurposing: Primary screen for SJ-GBM2 cells (AID 1347091)
Settings: SJ-GBM2 viability, CellTiter-Glo luminescence, 48 h; series mostly up to 46 µM
Description: Drug repurposing or repositioning has been offered as a strategy for drug development in oncology programs. This approach has special potential for childhood cancers and other rare or orphan diseases, where the expected return on new drug development has been a disincentive to pharmaceuticals.
In this project we exploit the poly-pharmacology of drugs to discover new indications via phenotypic screening of a panel of 19 well-characterized cell lines derived from solid tumors seen in children and adolescents. The goal is to identify approved drugs with previously unrecognized anticancer properties that has the potential to reveal new mechanisms and biological processes involved in carcinogenesis or drug resistance. We employed a titration-based paradigm (quantitative high-throughput screening or qHTS), where all compounds were tested at multiple concentrations for their effect on cell viability. Concentration-response curves (CRCs) were derived directly from the primary screen, and both potency and efficacy values were used to identify compounds with robust bioactivity profiles. We screened the NIH Chemical Genomics Center (NCGC) Pharmaceutical Collection (NPC) and Mechanism Interrogation Plate (MIPE) small molecule collections of approved and investigational compounds against these cell lines; and measured metabolically active cells after 48 hours of compound treatment as a proxy for cell viability.
Assay Submitter: Nathalia J. Martinez, National Center for Advancing Translational Sciences, National Institutes of Health, Rockville, MD, USA; email: natalia.martinez@nih.gov
[1] Shen, M et al. Quantitative high-throughput phenotypic screening of pediatric cancer cell lines identifies multiple opportunities for drug repurposing. Oncotarget 2017 Dec 19;9(4):4758-4772. PMID 29435139.
The cells were obtained from University of North Carolina (UNC), Pediatric Preclinical Testing Program (PPT), and Coriell Institute (CI).
qHTS cell viability assay:
Cells were assayed in growth media at a density of 500-1,000 cells/well. Five microliters of cells were dispensed into 1,536-well, white, solid-bottom, TC-treated plates (Greiner Bio One) using a multidrop dispenser and incubated at 37 degrees C, 5% CO2, under a humidified atmosphere for 5 hours. Twenty-three nanoliters of compounds and controls (neutral control DMSO or positive control bortezomib at final concentration of 2.3 µM) were subsequently transferred by Kalypsys pintool. For primary screens, the MIPE collection was tested at 11-point dilutions (final concentrations range from 0.78 nM to 46 µM) and the NPC collection at 8-point dilutions (final concentrations range from 0.59 nM to 46 µM). Compounds tested in follow-up screens were assayed at 11-point dilutions. Cells were incubated for 48 hours, followed by addition of 3 uL of CellTiter-Glo (Promega). After a 15 min incubation at room temperature, samples were analyzed for luminescence intensity using a ViewLux High-throughput CCD imager equipped with clear filters.
Potency is the fitted concentration of half-maximal effect.

Structure (SMILES) | Potency
O=C1OC(c2ccc(O)c(S(=O)(=O)O)c2)(c2ccc(O)c(S(=O)(=O)O)c2)c2c(Br)c(Br)c(Br)c(Br)c21 | inactive
Nc1ccc([As](=O)(O)O)cc1 | inactive
c1ccc2c(c1)sc1ccccc12 | inactive
O=[N+]([O-])O[C@H]1CO[C@H]2[C@@H]1OC[C@H]2O[N+](=O)[O-] | inactive
CN(C)CCc1c[nH]c2cccc(OP(=O)(O)O)c12 | inactive
C[C@]12CCC(=O)C=C1CC[C@@H]1[C@H]3CC[C@](C)(O)[C@@]3(C)CC[C@@H]12 | 49 µM (active)
CC(Cc1ccccc1)NCCn1cnc2c1c(=O)n(C)c(=O)n2C (stereo not given) | inactive
COP(=S)(OC)SCN1C(=O)c2ccccc2C1=O | inactive
C[C@@H](N)[C@@H](O)c1ccccc1 | inactive
CCCCCCCCCC(=O)O[C@H]1CC[C@H]2[C@@H]3CCC4=CC(=O)CC[C@@H]4[C@H]3CC[C@]12C | inactive
COP(=S)(OC)Oc1cc(Cl)c(Cl)cc1Cl | inactive
NCCc1ccc(O)cc1 | inactive
CNCC(=O)c1ccc(O)c(O)c1 | inactive
C[C@H]1[C@@H]2Cc3ccc(O)cc3[C@@]1(C)CCN2C | inactive
C#C[C@]1(O)CC[C@H]2[C@@H]3CCC4=CC(=O)CC[C@]4(C)[C@H]3CC[C@@]21C | inactive
O=C(O)CCCc1ccc(N(CCCl)CCCl)cc1 | 13.2 µM (active)
COc1c2c(cc3c1OCO3)CCN(C)C2 | inactive
NC1=NC(=O)C(c2ccccc2)O1 (stereo not given) | inactive
[N-]=[N+]=CC(=O)OC[C@H](N)C(=O)O | inactive
CCC(CC)(CNC(=O)CCCO)c1cccc(OC)c1 | inactive

Structure (SMILES) | Potency
CCOC(=O)CC(SP(=S)(OC)OC)C(=O)OCC (stereo not given) | inactive
C[C@]12CC[C@@H]3c4ccc(OC(=O)N(CCCl)CCCl)cc4CC[C@H]3[C@@H]1CC[C@@H]2OP(=O)(O)O | 16.6 µM (active)
CN1C(=O)CCS(=O)(=O)C1c1ccc(Cl)cc1 (stereo not given) | inactive
COC(=O)[C@@H](N)CCCN/C(N)=N/[N+](=O)[O-] | inactive
CNC(C)(C)Cc1ccccc1 | inactive
CC(C)(C)NCC(O)c1ccccc1Cl (stereo not given) | inactive
c1ccc(N2CCNCC2)cc1 | inactive
CCN[C@H](C)Cc1cccc(C(F)(F)F)c1 | inactive
CC(NC(C)(C)C)C(=O)c1cccc(Cl)c1 (stereo not given) | inactive
CCN[C@@H](C)Cc1ccccc1 | inactive
CN1C(=O)COc2c(C(=O)NC3CN4CCC3CC4)cc(Cl)cc21 (stereo not given) | inactive
CC(=O)OCC1=C(C(=O)O)N2C(=O)[C@@H](N)[C@H]2SC1 | inactive
CC(C(=O)c1ccccc1)N(C)C (stereo not given) | inactive
CN1C(=O)NC(=O)C(C)(C2=CCCCC2)C1=O (stereo not given) | inactive
CC(=O)C1CCOC1=O (stereo not given) | inactive
CC(C)C[C@H](CN)CC(=O)O | inactive
O=C(O)c1ccc(=O)[nH]c1 | inactive
Nc1ccccc1 | inactive
COP(=S)(OC)Oc1ccc(SC)c(C)c1 | inactive
ClCCN1CCCC1 | inactive
